The source of these data is PubChem BioAssay (EPA / NIEHS).

The target of test [1] is human Peripheral-type Benzodiazepine Receptor (PBR), TSPO (gene 706) (UniProt P30536). The test can be described thus: NVS_MP_hPBR: NovaScreen (NVS) Membrane Protein Assay for human Peripheral-type Benzodiazepine Receptor (PBR) (AID 2283331).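 Note: hits reduce radioligand binding relative to DMSO baseline.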 In a few lines: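 Radioligand displacement on human colonic cell membranes, 1 h incubation; bound radioactivity by filtration and scintillation counting. Primary screen in duplicate at 25 uM single concentration, actives followed up in concentration series; loss of binding versus DMSO.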

Test [2] addresses rat Peripheral-type Benzodiazepine Receptor (PBR), Tspo (gene 24230) (UniProt P16257). The test can be described thus: NVS_MP_rPBR: NovaScreen (NVS) Membrane Protein Assay for rat Peripheral-type Benzodiazepine Receptor (PBR) (AID 2283335). In a few lines: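 Rat kidney membranes; radioligand binding with displacement, filter-based scintillation counting, 1 h incubation. Primary screen in duplicate at 25 uM, actives followed in concentration series; loss of binding vs DMSO.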

Test [3] addresses bovine Estrogen Receptor (ER), ESR1 (gene 407238) (UniProt P49884). The test can be described thus: NVS_NR_bER: NovaScreen (NVS) Nuclear Receptor Binding Assay for bovine Estrogen Receptor (ER) (AID 2283345).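 Note: actives lower the bound radioligand count which means they displace the ER ligand.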 The method in brief: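 Cell-free radioligand binding with bovine uterine membrane extracts, read 18 hours after dosing by scintillation counting. Loss of signal versus DMSO baseline indicates displacement. Primary screen run in duplicate at 25 uM, actives followed in concentration series.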

Test [4] concerns the target Estrogen receptor (Homo sapiens) (UniProt P03372). The test can be described thus: NVS_NR_hER: NovaScreen (NVS) Nuclear Receptor Binding Assay for human Estrogen Receptor (ER) (AID 2283348). The method in brief: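 Radioligand competitive displacement binding to estrogen receptor from MCF7 extract, cell-free; 18 h after dosing, scintillation read-out. Primary screen in duplicate at 25 uM; actives followed up in concentration series; loss of signal vs DMSO.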

The target of the next test is PGR (gene 5241) (UniProt P06401). The test can be described thus: NVS_NR_hPR: NovaScreen (NVS) Nuclear Receptor Binding Assay for human Progestron Receptor (PR) (AID 2283360).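 Note: active means loss of bound radioligand signal versus DMSO baseline.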 In a few lines: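 Radioligand competition binding on receptor extracted from T47D cells, read by scintillation counting 18 h after dosing. Loss of signal versus DMSO; primary screen in duplicate at 25 uM, actives followed in concentration series.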

The target of test [5] is chimpanzee Androgen Receptor (AR), AR (gene 747460) (UniProt O97775). The test can be described thus: NVS_NR_cAR: NovaScreen (NVS) Nuclear Receptor Binding Assay for chimpanzee Androgen Receptor (AR) (AID 2283346).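 Note: a loss of bound radioligand signal versus DMSO counts as binding.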 In a few lines: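 Radioligand binding to chimpanzee AR expressed in Sf9/Sf21 cells, cell-free, measured 72 h after dosing by lysate-based scintillation counting. Loss of signal vs DMSO; initial duplicate screen at 25 uM, actives retested in concentration series.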

Test [6] addresses Estrogen receptor (Homo sapiens) (UniProt P03372). The test can be described thus: OT_ER_ERaERa_1440: Odyssey Thera (OT) 24-hour HEK293T Protein-Complementation Assay for Estrogen Receptor-alpha/-alpha Homodimer (AID 2283349).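 Note: hits raise fluorescence above DMSO for agonists and antagonists alike.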 The method in brief: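 HEK293T cells stably expressing the human ER alpha ligand-binding domain (aa 310-547) as a homodimer PCA were dosed for 24 hours. Fluorescence intensity was read by laser scanning cytometry, and gain of signal was fitted relative to DMSO vehicle.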

For test [7] the target is unchanged. The test can be described thus: OT_ER_ERaERa_0480: Odyssey Thera (OT) 8-hour HEK293T Protein-Complementation Assay for Estrogen Receptor-alpha/-alpha Homodimer (AID 2283351).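 Note: rise in fluorescence from reassembled reporter fragments on ERα LBD homodimer in nucleus or whole cell.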 The method in brief: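 The readout is complementation of fragments fused to the human ER alpha ligand-binding domain (aa 310-547), stably expressed in HEK293T cells. After 8 h of exposure, the increase in nuclear/cytoplasmic fluorescence was measured by laser scanning cytometry and fitted relative to DMSO.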

The target of test [8] is Androgen Receptor/SRC-1 Co-activator, AR (gene 367) (UniProt P10275). The test can be described thus: OT_AR_ARSRC1_0960: Odyssey Thera (OT) 16-hour HEK293T Protein-Complementation Assay for Androgen Receptor/SRC-1 Co-activator (AID 2283353).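 Note: actives raise the signal above DMSO so potency reflects increased AR and SRC-1 complex.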 The method in brief: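 HEK293T cells stably expressing AR and SRC-1 fused to Venus YFP fragments, imaged 16 h after dosing. Nuclear/cytoplasmic fluorescence ratio at 488 nm from at least 400 cells per image; gain of signal relative to DMSO.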

Test [9] shares this target. The test can be described thus: OT_AR_ARSRC1_0480: Odyssey Thera (OT) 8-hour HEK293T Protein-Complementation Assay for Androgen Receptor/SRC-1 Co-activator (AID 2283354).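 Note: hits raise the complementation signal above DMSO so AC50 marks enhancers.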 In a few lines:
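HEK293T cells stably expressing AR and SRC-1 fused to Venus YFP fragments, imaged 8 h after dosing. Complementation fluorescence scored as nuclear/cytoplasmic ratio at 488 nm in at least 400 cells per image; gain fitted versus DMSO.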

Test [10] has as its target Estrogen receptor (Homo sapiens) + Estrogen receptor beta (Homo sapiens) (UniProt P03372+Q92731). The test can be described thus: OT_ER_ERaERb_1440: Odyssey Thera (OT) 24-hour HEK293T Protein-Complementation Assay for Estrogen Receptor-alpha/-beta Homodimer (AID 2283356).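 Note: heteromer of ER alpha and ER beta binding domains; hits raise reporter fluorescence and both agonists and antagonists give an increase.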 The method in brief: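 Readout: mean fluorescence intensity in nucleus (agonists) or nucleus plus cytoplasm (antagonists), read by laser scanning cytometer after 24 h compound exposure of HEK293T cells carrying ERα/ERβ LBD fragment-complementation constructs; DMSO baseline.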

In test [11] the target is human Thyroid Receptor Alpha (TRa), THRA (gene 7067) (UniProt P10827). The test can be described thus: NVS_NR_hTRa_Antagonist: NovaScreen (NVS) Nuclear Receptor Binding Assay for human Thyroid Receptor Alpha Antagonism (TRa) (AID 2283362).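 Note: activity is loss of signal relative to DMSO baseline.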 The method in brief: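 AlphaLISA chemiluminescent immunoassay readout, taken 1 h post-dosing in a cell-free system with extracted protein. Activity was scored as signal loss against DMSO negative control, from duplicate single-concentration (25 uM) testing followed by concentration-response follow-up.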

A short description of test [12]: NVS_IC_rCaBTZCHL: NovaScreen (NVS) Ion Channel Assay for Calcium Channel, Type L, Benzothiazepine Site (CaBTZCHL) (AID 2283337). The method in brief: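 Radioligand displacement at the benzothiazepine site using rat cortical membranes; bound label measured by filtration and scintillation counting 1.5 h after dosing. Single-point 25 uM in duplicate, then concentration series; DMSO baseline.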

Test [13] deals with Estrogen receptor beta (Homo sapiens) (UniProt Q92731). The test can be described thus: OT_ER_ERbERb_0480: Odyssey Thera (OT) 8-hour HEK293T Protein-Complementation Assay for Estrogen Receptor-beta/-beta Homodimer (AID 2283357).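 Note: active means signal gain over DMSO baseline.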 In a few lines:
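Fluorescence intensity, nuclear for agonists and nuclear plus cytoplasmic for antagonists, was quantified by laser scanning cytometry versus vehicle after 8 h treatment. The cells were HEK293T stably carrying ER beta LBD fragment-complementation partners.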

The target of test [14] is Sodium channel protein type 1 subunit alpha (Rattus norvegicus) (UniProt P04774). The test can be described thus: NVS_IC_rNaCh_site2: NovaScreen (NVS) Ion Channel Assay for rat Sodium Channel, Site 2 (NaCh) (AID 2283322).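 Note: hit means loss of radioligand binding signal relative to DMSO so AC50 marks displacement.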 The method in brief: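 Membranes: rat forebrain. Format: competitive radioligand displacement, filter separation, scintillation readout, 1 h exposure. Primary screen in duplicate at 25 uM; actives retested in concentration series.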

The target of test [15] is rat Gamma-Aminobutyric Acid Type A Receptor, Non-Selective (GABAR-NonSelective), Gabra1 (gene 29705) (UniProt P62813). The test can be described thus: NVS_LGIC_rGABAR_NonSelective: NovaScreen (NVS) Ligand-Gated Ion Channel Assay for rat Gamma-Aminobutyric Acid Type A Receptor, Non-Selective (GABAR-NonSelective) (AID 2283326). The method in brief: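 Radioligand displacement on rat whole-brain extract, 1 h, filter scintillation readout; signal loss fitted versus DMSO. Primary screen in duplicate at 25 uM; hits (e.g. ≥30% inhibition) retested in concentration-response up to 50 uM.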

The target of test [16] is rat Mineralocorticoid Receptor (MR), Nr3c2 (gene 25672) (UniProt P22199). The test can be described thus: NVS_NR_rMR: NovaScreen (NVS) Nuclear Receptor Binding Assay for rat Mineralocorticoid Receptor (MR) (AID 2283355). The method in brief:
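Cell-free radioligand binding to mineralocorticoid receptor from adrenalectomized rat brain supernatant, scintillation counting after 24 h. Primary screen in duplicate at 25 uM; actives retested in concentration series. Loss of specific binding versus DMSO.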

The target of test [17] is rat Adrenergic Receptor, Alpha 2 (Adra2), Non-selective Binding, Adra2a (gene 25083) (UniProt P22909). The test can be described thus: NVS_GPCR_rAdra2_NonSelective: NovaScreen (NVS) G Protein-Coupled Receptor Assay for rat Adrenergic Receptor, Alpha 2 (Adra2), Non-selective Binding (AID 2283299). The method in brief:
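Rat cortical membranes, radioligand competitive displacement read by filter-based scintillation counting 1.25 hours after dosing. Primary screen in duplicate at 25 uM; actives followed up in concentration series.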

Where “and” joins values, the source holds several entries; their conditions need not be identical. Equal entries are not always repeated. Inconclusive results are not listed. Some structures have more than one record in an assay (separate samples or runs), and their calls can disagree. Calls of active or inactive are those of the source. Rule for the calls: active = hit-call score of the fitted dose curve at least 0.9, where 1 is the maximum; inconclusive = response in the unintended direction; inactive = score below 0.9.

The AC50 is the midpoint of the concentration-response curve, whichever way the signal moves.

Chain of Estrogen receptor (Homo sapiens) (P03372 whole entry, looked up, the tested form may be a part): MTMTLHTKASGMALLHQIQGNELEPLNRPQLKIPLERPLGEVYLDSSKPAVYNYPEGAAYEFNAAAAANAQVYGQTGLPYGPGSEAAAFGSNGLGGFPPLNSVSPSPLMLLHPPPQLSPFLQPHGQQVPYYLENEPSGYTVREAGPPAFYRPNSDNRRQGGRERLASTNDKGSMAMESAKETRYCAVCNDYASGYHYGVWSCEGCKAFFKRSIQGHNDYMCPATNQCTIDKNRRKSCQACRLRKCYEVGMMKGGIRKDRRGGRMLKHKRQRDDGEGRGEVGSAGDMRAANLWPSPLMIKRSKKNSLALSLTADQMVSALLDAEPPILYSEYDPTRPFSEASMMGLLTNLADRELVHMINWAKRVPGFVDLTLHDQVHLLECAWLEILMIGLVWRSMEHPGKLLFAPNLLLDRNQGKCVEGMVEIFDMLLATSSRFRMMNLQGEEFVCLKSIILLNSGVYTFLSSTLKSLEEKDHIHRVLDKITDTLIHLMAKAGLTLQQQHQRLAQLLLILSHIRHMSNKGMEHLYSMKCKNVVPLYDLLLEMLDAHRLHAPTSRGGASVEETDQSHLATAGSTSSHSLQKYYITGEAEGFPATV
Chain of chimpanzee Androgen Receptor (AR), AR (gene 747460) (O97775 whole entry, looked up): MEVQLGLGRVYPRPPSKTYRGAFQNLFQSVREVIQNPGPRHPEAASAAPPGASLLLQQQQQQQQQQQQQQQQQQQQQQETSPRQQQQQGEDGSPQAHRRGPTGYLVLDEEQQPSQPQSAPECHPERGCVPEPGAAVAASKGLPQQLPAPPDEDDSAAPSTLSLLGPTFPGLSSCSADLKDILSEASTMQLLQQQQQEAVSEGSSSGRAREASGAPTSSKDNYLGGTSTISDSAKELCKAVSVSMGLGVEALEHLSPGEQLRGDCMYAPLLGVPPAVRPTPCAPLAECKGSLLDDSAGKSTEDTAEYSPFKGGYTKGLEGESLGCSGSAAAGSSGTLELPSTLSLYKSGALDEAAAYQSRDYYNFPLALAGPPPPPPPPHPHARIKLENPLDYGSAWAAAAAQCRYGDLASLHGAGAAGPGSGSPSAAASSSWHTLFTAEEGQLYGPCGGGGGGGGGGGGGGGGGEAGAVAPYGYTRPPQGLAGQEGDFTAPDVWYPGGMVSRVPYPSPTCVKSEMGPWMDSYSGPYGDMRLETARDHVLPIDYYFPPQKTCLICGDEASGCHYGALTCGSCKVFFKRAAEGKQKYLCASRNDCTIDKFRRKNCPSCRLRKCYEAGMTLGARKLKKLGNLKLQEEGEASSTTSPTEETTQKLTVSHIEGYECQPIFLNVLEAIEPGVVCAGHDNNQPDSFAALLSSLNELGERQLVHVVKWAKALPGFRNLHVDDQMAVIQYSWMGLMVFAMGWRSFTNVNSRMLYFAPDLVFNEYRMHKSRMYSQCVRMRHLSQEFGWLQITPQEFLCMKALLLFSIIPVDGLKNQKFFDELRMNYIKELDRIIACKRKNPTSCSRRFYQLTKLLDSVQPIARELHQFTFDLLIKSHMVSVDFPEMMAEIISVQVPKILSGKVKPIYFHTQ
Chain of rat Peripheral-type Benzodiazepine Receptor (PBR), Tspo (gene 24230) (P16257 whole entry, looked up): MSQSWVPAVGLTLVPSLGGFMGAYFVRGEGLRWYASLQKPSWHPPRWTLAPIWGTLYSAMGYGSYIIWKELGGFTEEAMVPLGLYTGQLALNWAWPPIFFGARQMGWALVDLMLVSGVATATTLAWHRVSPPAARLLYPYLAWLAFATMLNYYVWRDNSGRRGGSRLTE
Chain of human Peripheral-type Benzodiazepine Receptor (PBR), TSPO (gene 706) (P30536 whole entry, looked up): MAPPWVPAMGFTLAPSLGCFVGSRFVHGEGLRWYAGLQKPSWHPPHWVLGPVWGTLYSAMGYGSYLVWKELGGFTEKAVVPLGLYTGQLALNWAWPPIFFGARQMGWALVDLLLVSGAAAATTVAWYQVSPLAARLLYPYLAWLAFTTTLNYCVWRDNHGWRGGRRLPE
Chain of bovine Estrogen Receptor (ER), ESR1 (gene 407238) (P49884 whole entry, looked up): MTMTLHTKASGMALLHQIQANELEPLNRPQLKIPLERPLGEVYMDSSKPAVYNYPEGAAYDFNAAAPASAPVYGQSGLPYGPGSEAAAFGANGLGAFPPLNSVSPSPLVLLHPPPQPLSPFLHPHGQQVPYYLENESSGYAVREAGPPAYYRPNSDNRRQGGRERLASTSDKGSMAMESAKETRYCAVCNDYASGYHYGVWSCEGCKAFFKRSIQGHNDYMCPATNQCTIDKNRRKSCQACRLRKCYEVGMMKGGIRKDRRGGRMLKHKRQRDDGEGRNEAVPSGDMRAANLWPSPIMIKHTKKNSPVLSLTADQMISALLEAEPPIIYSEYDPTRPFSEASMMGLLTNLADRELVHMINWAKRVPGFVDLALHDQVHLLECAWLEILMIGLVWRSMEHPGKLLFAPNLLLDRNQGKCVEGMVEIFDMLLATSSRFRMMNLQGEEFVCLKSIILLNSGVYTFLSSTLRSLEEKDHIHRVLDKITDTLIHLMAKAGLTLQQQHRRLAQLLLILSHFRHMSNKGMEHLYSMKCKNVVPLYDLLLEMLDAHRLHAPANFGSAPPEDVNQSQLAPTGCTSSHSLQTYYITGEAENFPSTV
Chain of Estrogen receptor beta (Homo sapiens) (Q92731 whole entry, looked up, the tested form may be a part): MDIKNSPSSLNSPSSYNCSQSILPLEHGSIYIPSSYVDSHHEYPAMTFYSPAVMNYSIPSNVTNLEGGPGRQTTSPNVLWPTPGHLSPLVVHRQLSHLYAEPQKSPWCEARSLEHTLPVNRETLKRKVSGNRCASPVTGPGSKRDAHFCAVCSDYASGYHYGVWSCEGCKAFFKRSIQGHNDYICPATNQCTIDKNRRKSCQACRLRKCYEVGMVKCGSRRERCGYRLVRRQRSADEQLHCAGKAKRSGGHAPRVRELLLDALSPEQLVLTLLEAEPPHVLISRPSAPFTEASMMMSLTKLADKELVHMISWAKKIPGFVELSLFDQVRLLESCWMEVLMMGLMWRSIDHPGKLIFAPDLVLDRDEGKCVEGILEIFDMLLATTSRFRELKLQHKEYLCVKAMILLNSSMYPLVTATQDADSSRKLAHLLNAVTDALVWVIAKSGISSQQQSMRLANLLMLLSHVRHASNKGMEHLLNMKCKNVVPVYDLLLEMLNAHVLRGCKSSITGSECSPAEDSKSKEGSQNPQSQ
Chain of Estrogen receptor (Homo sapiens) + Estrogen receptor beta (Homo sapiens) (P03372 whole entry, looked up, the tested form may be a part): as the sequence (P03372 whole entry, looked up, the tested form may be a part) above
Chain of Estrogen receptor (Homo sapiens) + Estrogen receptor beta (Homo sapiens) (Q92731 whole entry, looked up, the tested form may be a part): as the sequence (Q92731 whole entry, looked up, the tested form may be a part) above
Chain of Androgen Receptor/SRC-1 Co-activator, AR (gene 367) (P10275 whole entry, looked up, the tested form may be a part): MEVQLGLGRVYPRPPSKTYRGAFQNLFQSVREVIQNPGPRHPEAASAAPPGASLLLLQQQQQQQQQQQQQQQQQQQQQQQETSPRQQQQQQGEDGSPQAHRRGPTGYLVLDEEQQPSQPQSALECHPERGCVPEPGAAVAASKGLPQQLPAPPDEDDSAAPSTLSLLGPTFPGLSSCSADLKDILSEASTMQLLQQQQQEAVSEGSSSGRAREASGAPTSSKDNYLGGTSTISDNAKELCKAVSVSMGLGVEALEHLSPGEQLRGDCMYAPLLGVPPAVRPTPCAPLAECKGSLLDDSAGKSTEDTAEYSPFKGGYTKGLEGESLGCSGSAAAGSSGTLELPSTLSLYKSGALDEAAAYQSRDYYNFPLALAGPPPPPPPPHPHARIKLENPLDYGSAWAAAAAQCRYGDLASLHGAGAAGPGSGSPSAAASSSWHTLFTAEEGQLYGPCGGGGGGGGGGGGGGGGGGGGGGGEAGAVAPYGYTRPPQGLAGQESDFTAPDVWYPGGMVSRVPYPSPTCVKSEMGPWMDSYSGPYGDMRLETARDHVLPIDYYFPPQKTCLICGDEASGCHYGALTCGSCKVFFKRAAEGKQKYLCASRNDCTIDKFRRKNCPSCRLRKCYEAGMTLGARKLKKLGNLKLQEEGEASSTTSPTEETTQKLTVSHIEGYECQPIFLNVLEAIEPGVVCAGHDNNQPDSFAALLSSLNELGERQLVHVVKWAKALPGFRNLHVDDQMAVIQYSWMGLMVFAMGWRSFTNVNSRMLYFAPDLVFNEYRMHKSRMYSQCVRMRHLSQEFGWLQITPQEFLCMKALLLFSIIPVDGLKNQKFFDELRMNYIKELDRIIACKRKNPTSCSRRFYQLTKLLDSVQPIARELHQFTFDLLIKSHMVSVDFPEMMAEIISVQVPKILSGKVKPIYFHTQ

On to `CN(CCOc1ccc(CC2SC(=O)NC2=O)cc1)c1ccccn1` (stereo not given), for which the AC50 was 5.39 µM (active) in [1] and 12.9 µM (active) in [2]. Moreover, the outcome (in test [3]; in test [4]; with PGR (gene 5241)) was inactive.
In the case of `CN(C)c1ccc(O)c2c1C[C@H]1C[C@H]3[C@H](N(C)C)C(=O)C(C(N)=O)=C(O)[C@@]3(O)C(=O)C1=C2O`, in test [3], the call was inactive.
For `O=Nc1ccc(Nc2ccccc2)cc1`, the outcome in [3], in test [5], in test [4], in test [6], in [7] and in test [10] was inactive. Besides, the AC50 is 14.2 µM (active) in test [8], 11 µM (active) in test [9] and 17.6 µM (active) in test [11].
On to `COc1cc2ncnc(Nc3cccc(Cl)c3)c2cc1OC`, for which the molecule was called inactive in test [1], in [2] and in [12].
For the molecule `CCCCCCCCCCCCCCCCCC(=O)OCC(CC)CCCC` (stereo not given), the outcome in test [2] and in [13] was inactive.
Take `CC(C)=CCC[C@H](C)CC=O`: in test [14], the molecule was called inactive.
On to `CC(C)=CCO`, for which the result in test [3] was inactive.
Consider `O=C(O)c1ccc([N+](=O)[O-])cc1`, for which the AC50 in [15] was 4.02 µM (active). The molecule was called inactive in [13].
For `C#C[C@]1(O)CC[C@H]2[C@@H]3CCC4=Cc5oncc5C[C@]4(C)[C@H]3CC[C@@]21C`, the molecule was classed as inactive in [3], in test [5], in [4] and in test [16]. Besides, the AC50 in test [4] was 11.5 µM (active); with PGR (gene 5241), 41.5 µM (active).
For `C=CCOc1nc(OCC=C)nc(OCC=C)n1`, the figures for the AC50 in test [1] and in test [2] were 14.3 µM (active) and 6.87 µM (active), respectively. Moreover, the outcome in test [13] was inactive.
On to `CCn1c2ccccc2c2cc(N)ccc21`, for which, in test [17], the AC50 was 25 µM (active).
As for `O=C(Oc1ccccc1)c1ccc(O)cc1`, the values for the half-maximal activity concentration (AC50) in test [1], in [2] and in test [13] were 9.99 µM (active), 4.86 µM (active) and 2.42 µM (active), respectively. Besides, the call in test [5] was inactive.
For `CC(=O)[C@H]1CC[C@H]2[C@@H]3CC=C4C[C@@H](O)CC[C@]4(C)[C@H]3CC[C@]12C`, the call in [3] and in test [4] was inactive.
As to `Cc1cccc(C)c1C`, the call in [14] was inactive.
On to `CC(C)C(C)(C)C(C)(C)C(C)(C)S`, for which the molecule was called inactive in test [3] and in test [4].
Turning to `O=C(O)CCSCCC(=O)O`, the outcome in test [3] and in test [4] was inactive.
For the molecule `CC1COc2ccccc2N1C(=O)C(Cl)Cl` (stereo not given), the AC50 in test [2] was 11 µM (active) and 9.31 µM (active); in test [3], 0.588 µM (active); in test [4] it was 0.0627 µM (active). For the same molecule, the outcome in test [12], in test [6], in [7], in test [10] and in test [13] was inactive.
With `Cc1cc(C2(c3cc(C)c(O)cc3C)OS(=O)(=O)c3ccccc32)c(C)cc1O`, the AC50 in [3] was 10.6 µM (active); in test [4], 5.05 µM (active).
